# Test results taken from PubChem BioAssay (NCI).
# Compounds without any hit were thinned out: in the full panel of roughly 83,000, 20% have a hit.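 96-well plates, one dose, 48 hours. Percent growth reported; active if below 10.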 Unmarked numbers belong to inactive results. Calls of active or inactive are those of the source.
# Tested on: HL-60(TB) leukemia
# Assay: NCI-60 one-dose screen, 48 h (100 = growth as untreated, 0 = no growth, -100 = all killed)
# Details: 10 µM unless noted
row,SMILES,growth
1,O=C(Nc1cccc(Br)c1)Oc1cccc2cccnc12,4% [100 µM] (active)
2,COc1ccc2c(O)cc3c(c2c1)[C@H](CCl)CN3C(=O)c1cc2cc(NC(=O)CCN3CCOCC3)ccc2[se]1,66%
3,Cc1cc(Nc2ccc3c(c2)OCO3)c2cc3c(cc2n1)OCO3,-11.9% (active)
4,O=C(/C=C/c1cn(-c2ccccc2)nc1-c1ccccc1)CCC(=O)NO,98.3%
5,COC(=O)[C@@H]1CCCN1C(=O)[C@@H]1CCCN1C(=O)[C@H](Cc1ccccc1)NC(=S)Nc1cc(C(F)(F)F)cc(C(F)(F)F)c1,55.7%
6,C/C(=C\c1cc(Cl)ccc1OCC(=O)O)[N+](=O)[O-],52.5%
7,O=S(=O)(NCCCNc1nccc(-n2ccc3cccnc32)n1)c1cccc(C(F)(F)F)c1,109%
8,O=c1[nH]c2ccccc2cc1-c1nnc(Cc2ccccc2)o1,27.1%
9,COc1cc(-c2nn(-c3cccc(NC(=O)c4ccc(Cl)c(C(F)(F)F)c4)c3)cc2-c2ccncc2)ccc1Cl,3.23% (active)
10,CCOC(=O)c1cc(C#N)n2ncc3ccccc3c12,105%
11,Cn1cc(-c2[nH]c3cc(NC(=O)[C@H](N)C4CCCCC4)cc4c3c2C=NNC4=O)cn1,-55.8% (active)
12,Cc1cc(C(C)(C)CC(C)(C)C)ccc1OCCOCC[N+](C)(C)Cc1ccccc1,-67.1% (active)
13,COc1ccc(-c2cc(-c3cc(OC)ccc3OC)nc(SCC(C)=O)c2C#N)cc1,86.3%
14,Cc1ccccc1NC(=O)NC(CC(N)=O)c1ccc2c(c1)nc(-c1cccc(Oc3ccc(C(C)(C)C)cc3)c1)n2CCCN1CCCCC1C (stereo not drawn),-3.28% (active)
15,COc1cc(C2=NN(c3ccccc3)C(c3cccc(Nc4ccnc5cc(C(F)(F)F)ccc45)c3)C2)cc(OC)c1OC (stereo not drawn),94.8%
16,Cc1cc[n+](CCCC[n+]2ccc(C)cc2)cc1,94.5%
17,Cc1sc2nc(NCc3ccccc3)[nH]c(=O)c2c1C,22.4%
18,O=C(CCCSc1nc(-c2ccc(Cl)cc2)cc(-c2ccc(Cl)cc2)n1)NO,-25.4% (active)
19,COc1ccc(C2c3ccc4ccccc4c3Oc3ncn(CCCn4ccnc4)c(=N)c32)cc1OC (stereo not drawn),40.7%

row,SMILES,growth
1,COc1ccc(/C=C2\Oc3cc(OCCN4CCCC4)ccc3C2=O)c(OC)c1,75.6%
2,CCCCn1c(=O)[nH]c(N)c(C(c2ccc(F)cc2)c2c(N)[nH]c(=O)n(CCCC)c2=O)c1=O,78.7%
3,COc1cc2c(c(O)c1Br)C(=O)c1c(O)cc(C[C@H](C)O)cc1[C@H]2[C@H]1c2cc(C[C@H](C)O)cc(O)c2C(=O)c2c1cc(OC)c(Br)c2O,-28% (active)
4,CCN(CC)c1ccc(-c2cc(-c3cc(OC)c(OC)c(OC)c3)nc(N3CCC(O)CC3)c2C#N)cc1,-14.1% (active)
5,COc1ccc(C(=O)/C(=N/Nc2ccccc2)c2ccc(OC)cc2)cc1,88.4%
6,COc1ccc(-c2nn(-c3ccccc3)cc2/C=C/C(=O)OCc2cn(-c3ccc(F)c(Cl)c3)nn2)cc1,83.3%
7,CCOc1ccc(C(CN2CCOCC2)C(C)=O)cc1OC (stereo not drawn),84.7%
8,CCCc1n(Cc2ccc3ccccc3n2)cc[n+]1Cc1ccc2ccccc2c1,-53.7% (active)
9,CN(C)CCCn1c2c(c3ccncc3c1=O)C(=O)c1ccccc1-2,-19.8% (active)
10,CCOc1ccc(-c2cnnn2-c2nonc2-n2cccc2)cc1,-23.8% (active)
11,O=C(Nc1cccc(-n2cc(-c3ccncc3)c(-c3ccc(Cl)c(O)c3)n2)c1)Nc1cc(C(F)(F)F)cc(C(F)(F)F)c1,-18.3% (active)
12,CCOC(=O)c1ccc(NC(=O)CCCN(CC)CC)cc1,100%
13,Nc1ccccc1-c1ccn[nH]1,95.6%
14,O=C(Cc1ccc(/C=C/C(=O)c2nccs2)cc1)Nc1ccccc1,75%
15,O=C(CCCCCCSc1nc(-c2ccccc2)cc(-c2ccc(Cl)cc2)n1)NO,-37.5% (active)
16,c1ccc(Nc2ccccn2)cc1,64.9%
17,O=c1ccn(C2OC(F)(CO)C(O)C2F)c(=O)[nH]1 (stereo not drawn),114%
18,Cc1nn(-c2cc(NC3CCC(O)CC3)c3c(=O)[nH]c(CCC(F)(F)F)cc3c2)c2c1C(=O)CC(C)(C)C2 (stereo not drawn),28%
19,CCCCN(CCC)CCCCCCCCCCN1CCCc2ccccc21,42.2%
